{"source": "PubChem BioAssay (NCI)", "note": "The panel holds about 83,000 compounds, 20% with a hit somewhere; the sample as a whole holds those more often.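 For each line, cells grew in 96-well plates with the test compound present at a single concentration for 48 hours.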 Values without a mark were called inactive. Active and inactive are the calls of the source. The calls were made as follows: active = growth percent below 10; inactive = the rest."}
{"system": "K-562 leukemia", "assay": "NCI-60 one-dose screen, 48 h (100 = growth as untreated, 0 = no growth, -100 = all killed)", "conditions": "10 µM unless noted"}
{"smiles": "CN1C(=O)c2cc(Cl)nc3c(NC(=O)c4cccc(Cl)c4)c(Cl)c(NC(=O)c4cccc(Cl)c4)c1c23", "growth": "-43.3% (active)"}
{"smiles": "O=C(O)COc1ccc2c(=O)c3sc4c(=O)c5ccccc5c(=O)c4c3c(=O)c2c1", "growth": "24.9%"}
{"smiles": "O=C(Nc1nc(-c2ccccc2)cs1)c1cc(-c2ccc(Br)cc2)nc2ccccc12", "growth": "24.3%"}
{"smiles": "Cc1cc(Nc2nc(SCc3ccc(C(=O)Nc4ccc(F)cc4N)cc3)nn3cccc23)n[nH]1", "growth": "7.36% (active)"}
{"smiles": "O=C1NCc2ccc3c(-c4cccc(Cl)c4)c[nH]c3c21", "growth": "10.6%"}
{"smiles": "O=C(CN1N=C(c2ccc(F)cc2)CCC1=O)Nc1nccs1", "growth": "92.6%"}
{"smiles": "O=C1Nc2ccc(Cl)cc2/C1=N/c1nc(-c2ccc(F)cc2)cs1", "growth": "14.6%"}
{"smiles": "OCCNc1nc(NCCO)nc(Nc2ccc(C3=NN(c4cc(Cl)cc(Cl)c4)C(c4ccc(Cl)cc4)C3)cc2)n1", "note": "(stereo not drawn)", "growth": "4.31% (active)"}
